# PubChem BioAssay (Tox21)
# Inconclusive results are not listed. Values without a mark were called inactive. The call rests on the fitted dose curve; in most records, active means well fitted activation curve with a large enough effect; inconclusive means small, poorly fitted or top-dose-only effect; inactive means flat fitted curve, though single readings scatter. Starred links: 1 amine or outer side, 2 acyl side, 3 side chain; linkers in the order of their positions; H or OH if unused. Positions of bridges follow the written chain, without caps; N, C: chain ends. Non-standard residues stand in square brackets, D forms with d. Residues, ends and D or L forms follow the SMILES beside them. *: point of attachment. X5 = NC1=N[C@@H]([C@H](N[*:1])C(=O)[*:2])C[C@H](O)N1; ΔAla(Z-3-ureido) = NC(=O)N/C=C(\N)C(=O)O; β3hOrn = NCCC[C@H](N)CC(=O)*; Orn = NCCC[C@H](N)C(=O)O; Dap = NC[C@H](N)C(=O)O; Mpa = O=C(O)CCS
# Assay: qHTS assay to identify small molecule phospholipidosis (PLD) inducers (AID 1259344)
# Conditions: HepG2 phospholipidosis, LipidTOX Red imaging, 24 h; series mostly up to 38.3 µM; PLD induction: at the top concentration
# From the text: National Center for Advancing Translational Sciences [NCATS]
# Drug-induced Phospholipidosis (PLD) caused by cationic amphiphilic drugs is characterized by the appearance of unicentric or multicentric-lamellar bodies when viewed under electron microscope. Electron microscopy is the gold standard method for PLD detection, however, this method is time-consuming and labor intensive, making it unsuitable for evaluating a large set of compounds. A cell-based phospholipidosis assay has been developed using the LipidTox reagent in HepG2 cells and miniaturized into a 1536-well plate format. Drug induced phospholipid accumulation is stained with the LipidTox dyes in red color which then is determined using an automated high content screening system.
# HepG2 cells are dispensed at 900 cells/3 uL/well into Collagen I-coated 1536-well black-wall/clear-bottom assay plates (Greiner Bio-One, Monroe, NC) using the Multidrop Combi 8 channel dispenser (Thermo Fisher, Waltham, MA, USA). The assay plates are incubated at 37 C for 4 hours to allow the cell attachment. 3 uL of 1:500 LipidTOX Red dye is added using the dispenser, and then 23 nL compounds are added via a Wako Pintool station (Wako Automation, San Diego, CA). Amiodarone, a known PLD inducer, was used as a positive control and DMSO was used as a negative control. The assay plates were then incubated at 37 C for 24 hours.
# For fixations, 4 uL of 8% paraformaldehyde fixative solution containing 10 ug/mL Hoechst 33342 in Dulbecco's phosphate-buffered saline (DPBS) is added using a Kalypsys washer/dispenser (Kalypsys, San Diego, CA, USA). After incubation at room temperature for 30 min, the assay plates are washed once with DPBS using a Kalypsys washer/dispenser. The assay plates are then sealed and stored at 4 C before imaging. The fluorescence intensities (595 nm excitation, 615 nm emission for LipidTOX; 352 nm excitation, 461 nm emission for Hoechst 33342) are measured using an ImageXpress Micro Widefield High Content Screening System (Molecular Devices, Sunnyvale, CA, USA) with a 20x Plan Fluor objective. Images are acquired for one site in each well and analyzed with the MetaXpress software (Molecular Devices) using the Transfluor module. Several algorithmic outputs, such as pit count per well, pit count per cell, pit integrated intensity per well, and pit integrated intensity per cell, are used for quantitative image analysis for PLD.
# On the % scale 0 is the no-effect control and ±100 the full control effect.
row,Compound,PLD induction
1,CC1=C(C(=O)OCCN(Cc2ccccc2)c2ccccc2)C(c2cccc([N+](=O)[O-])c2)C(P2(=O)OCC(C)(C)CO2)=C(C)N1 (stereo not given),-1.08% [at 7.66 µM]
2,CC(=O)[C@@]1(O)CC[C@H]2[C@@H]3C=C(Cl)C4=CC(=O)[C@@H]5C[C@@H]5[C@]4(C)[C@H]3CC[C@@]21C,0.0028%
3,CCOC(=O)Cc1cccc(-c2cc(CCCCCCc3ccc(O[C@H]4O[C@H](COC(C)=O)[C@@H](OC(C)=O)[C@H](OC(C)=O)[C@@H]4OC(C)=O)c(-c4cccc(CC(=O)OCC)c4)c3)ccc2O[C@H]2O[C@H](COC(C)=O)[C@@H](OC(C)=O)[C@H](OC(C)=O)[C@@H]2OC(C)=O)c1,-1.48%
4,C=Cc1c(C)c2cc3nc(cc4[nH]c(cc5nc(cc1[nH]2)C(C)=C5CCC(=O)OC)c(CCC(=O)O)c4C)[C@@]1(C)C3=CC=C(C(=O)OC)[C@H]1C(=O)OC,-1.56%
5,S=C1SCN(Cc2ccccc2)CN1Cc1ccccc1,5.33%
6,Cc1nc(NS(=O)(=O)c2ccc(N)cc2)nc(C)c1Br,-0.81%
7,CCOc1ccc(C[C@H]2NC(=O)CCSSC[C@@H](C(=O)N3CCC[C@H]3C(=O)N[C@@H](CCCN)C(=O)NCC(N)=O)NC(=O)[C@H](CC(N)=O)NC(=O)[C@H]([C@@H](C)O)NC(=O)[C@H]([C@@H](C)CC)NC2=O)cc1 ([Mpa][dY](Et)ITNCP[Orn]G-NH2; disulfide 1-6),14.3%
8,Nc1ncnc2c1ncn2[C@@H]1O[C@H](COP(=O)(O)OP(=O)(O)OP(=O)(O)O)[C@@H](O)[C@H]1O,2.91%
9,CN[C@@H]1[C@@H](O)[C@@H](O[C@@H]2[C@@H](O)[C@H](OC3OC(CN)=CCC3N)[C@@H](N)C[C@H]2N)OC[C@]1(C)O (stereo not given in full),-0.234% [at 15.5 µM]
10,C[C@@H]1C/C=C/C=C/C=C/C=C/[C@H](O[C@@H]2O[C@H](C)[C@@H](O)[C@H](N)[C@@H]2O)C[C@@H]2O[C@](O)(C[C@@H](O)C[C@H]3O[C@@H]3/C=C/C(=O)O1)C[C@H](O)[C@H]2C(=O)O,0.677%
11,C[C@]12CC[C@@H]3c4ccc(O)cc4CC[C@H]3[C@@H]1CC[C@@H]2OP(=O)(O)O,1.1%
12,CCOC(=O)Oc1c(OC)cc(C(=O)O[C@@H]2C[C@@H]3CN4CCc5c([nH]c6cc(OC)ccc56)[C@H]4C[C@@H]3[C@H](C(=O)OC)[C@H]2OC)cc1OC,18.3% [at 15.5 µM]
13,CCCCOC(=O)C(=O)Nc1cccc(-c2nn[nH]n2)c1,-1.74%
14,NCCC[C@H](N)CC(=O)N[C@H]1CNC(=O)[C@H]([C@H]2C[C@H](O)NC(N)=N2)NC(=O)/C(=C/NC(N)=O)NC(=O)[C@H](CO)NC(=O)[C@H](CO)NC1=O (β3hOrn-[Dap]SS[ΔAla(Z-3-ureido)][X5]; lactam 1-C),-0.645%
15,CC1(C)S[C@@H]2[C@H](NC(=O)C(C(=O)O)c3ccsc3)C(=O)N2[C@H]1C(=O)O (stereo not given in full),-1.46%
16,CC(=O)O[C@H]1CC[C@@]2(C)C(=CC[C@@H]3[C@@H]2CC[C@]2(C)C(c4cccnc4)=CC[C@@H]32)C1,-2.42%
17,NCCCNCCCCNC(=O)C(O)NC(=O)CCCCCCN=C(N)N (stereo not given),-1.69% [at 7.66 µM]
18,CCC(Oc1ccccc1)C(=O)N[C@@H]1C(=O)N2[C@@H]1SC(C)(C)[C@@H]2C(=O)O (stereo not given in full),-0.199%
19,C[Se]CCC(N)C(=O)O (stereo not given),0.107%
20,COc1ccc(CC2c3cc(OC)c(OC)cc3CC[N+]2(C)CCC(=O)OCCCCCOC(=O)CC[N+]2(C)CCc3cc(OC)c(OC)cc3C2Cc2ccc(OC)c(OC)c2)cc1OC (stereo not given),-0.587% [at 15.5 µM]

row,Compound,PLD induction
1,c1cnc2cc3c(cc2n1)[C@@H]1CNC[C@H]3C1,-3.43%
2,COCC(=O)Nc1cc(Sc2ccccc2)ccc1N=C(NC(=O)OC)NC(=O)OC,1.14%
3,O=P(O)(O)OC[C@H]1O[C@](O)(COP(=O)(O)O)[C@@H](O)[C@@H]1O,-0.237%
4,CC(=O)Nc1ccc(NC(=S)NC(=O)c2ccc(C(C)(C)C)cc2)cc1,4.11%
5,C=CCNC1=C2C[C@@H](C)C[C@H](OC)[C@H](O)[C@@H](C)/C=C(\C)[C@H](OC(N)=O)[C@@H](OC)/C=C\C=C(/C)C(=O)NC(=CC1=O)C2=O,-1.68%
6,COc1ccc(CCNC[C@H](O)c2ccc(O)cc2)cc1OC,-0.409%
7,NCc1ccccc1CC(=O)N[C@@H]1C(=O)N2C(C(=O)O)=C(CSc3nnnn3CC(=O)O)CS[C@H]12,0.0482% [at 15.5 µM]
8,NCCC(=O)[N-][C@@H](Cc1cnc[nH]1)C(=O)O.[Zn],-3.53%
9,CCN(CC)Cc1cc(Nc2ccnc3cc(Cl)ccc23)ccc1O,4.62% [at 15.5 µM]
10,CCOC(=O)[C@H](CCc1ccccc1)N[C@@H](C)C(=O)N1CC2(C[C@H]1C(=O)O)SCCS2,5.72%
11,CCCCC(F)(F)[C@@]1(O)CC[C@H]2[C@@H](CC(=O)[C@@H]2CCCCCCC(=O)O)O1,-13.4%
12,CNC(=O)c1c(I)c(C(=O)NCC(=O)Nc2c(I)c(C(=O)O)c(I)c(C(=O)NCCO)c2I)c(I)c(N(C)C(C)=O)c1I,0.266%
13,CC(=O)Oc1cccc(C(=O)O)c1OC(C)=O,-0.278%
14,CC1(C)[C@@H]2CC[C@@]1(C)[C@H](OC(=O)CSC#N)C2,0.522%
15,CC(/C=C/C=C(\C)C(=O)O[C@@H]1O[C@H](CO[C@@H]2O[C@H](CO)[C@@H](O)[C@H](O)[C@H]2O)[C@@H](O)[C@H](O)[C@H]1O)=C\C=C\C=C(C)\C=C\C=C(/C)C(=O)O[C@@H]1O[C@H](CO[C@@H]2O[C@H](CO)[C@@H](O)[C@H](O)[C@H]2O)[C@@H](O)[C@H](O)[C@H]1O,-1.2%
16,O=c1oc2cc(O)ccc2s1,-1.01%
17,COc1cc(C)c(/C=C/C(C)=C/C=C/C(C)=C/C(=O)O)c(C)c1C,1.97%
18,CC(=O)Oc1c(C)cc(OCC(O)CNC(C)C)c(C)c1C (stereo not given),3.66%
19,CC(C)Cc1ccc([C@@H](C)C(=O)NS(C)(=O)=O)cc1,0.0468%
20,O=C1C(=O)c2ncccc2-c2cccnc21,1.28%
